Assay results taken from PubChem BioAssay AID488840 (Broad Institute, 2010).
The campaign covered roughly 1,400 compounds. About 45 (3%) were called active.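 Rule for the calls: active = half-maximal dose of signal decrease from fit no higher than ten times the top valid tested dose; inconclusive = fit invalid, or curve flat with 30 to 70% inhibition; inactive = the rest.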 The list is a sample of the results. Measured potencies and affinities stand elsewhere.

molecular target: Lysine-specific demethylase 4A (Homo sapiens) (UniProt O75164); test: inhibition of JMJD2A H3K9me3 demethylation – biochemical, DELFIA europium, cherry-picked samples, selectivity assay for GASC-1 inhibitor project, dose response (AID 488840); settings: GST-JMJD2A(1-420) H3K9me3 demethylation; series mostly up to 6 µM;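 note: europium signal reports the dimethyl H3K9 product detected by antibody so inhibitors lower it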
Sequence (O75164 whole entry, looked up): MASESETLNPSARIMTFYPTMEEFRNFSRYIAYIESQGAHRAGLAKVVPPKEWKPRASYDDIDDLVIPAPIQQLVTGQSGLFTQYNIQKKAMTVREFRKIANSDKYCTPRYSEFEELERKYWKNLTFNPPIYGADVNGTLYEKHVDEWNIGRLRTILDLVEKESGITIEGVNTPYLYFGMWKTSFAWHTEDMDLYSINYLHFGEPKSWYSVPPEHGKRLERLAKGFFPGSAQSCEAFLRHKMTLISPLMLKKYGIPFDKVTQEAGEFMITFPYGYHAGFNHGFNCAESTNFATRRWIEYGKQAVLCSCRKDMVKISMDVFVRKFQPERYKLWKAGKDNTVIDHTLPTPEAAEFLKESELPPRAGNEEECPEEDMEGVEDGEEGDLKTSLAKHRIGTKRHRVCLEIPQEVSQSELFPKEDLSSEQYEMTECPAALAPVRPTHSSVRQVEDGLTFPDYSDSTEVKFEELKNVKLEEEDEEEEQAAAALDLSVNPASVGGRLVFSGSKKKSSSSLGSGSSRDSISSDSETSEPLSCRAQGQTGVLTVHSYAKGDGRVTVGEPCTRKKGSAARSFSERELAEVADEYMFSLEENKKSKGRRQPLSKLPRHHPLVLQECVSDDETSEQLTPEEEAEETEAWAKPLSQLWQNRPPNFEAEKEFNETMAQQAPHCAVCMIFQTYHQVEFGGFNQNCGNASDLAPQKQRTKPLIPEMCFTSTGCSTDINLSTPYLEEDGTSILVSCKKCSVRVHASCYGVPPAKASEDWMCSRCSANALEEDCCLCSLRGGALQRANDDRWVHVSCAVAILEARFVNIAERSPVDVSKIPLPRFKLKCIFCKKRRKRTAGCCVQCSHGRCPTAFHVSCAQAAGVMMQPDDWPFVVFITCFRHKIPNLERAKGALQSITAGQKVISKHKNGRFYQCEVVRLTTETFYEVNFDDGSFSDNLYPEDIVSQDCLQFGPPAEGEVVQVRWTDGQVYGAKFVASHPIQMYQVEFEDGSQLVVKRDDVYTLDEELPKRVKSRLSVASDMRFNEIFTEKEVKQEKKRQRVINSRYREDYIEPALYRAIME

outcome, inactive:
CC(C)C[C@@H]1CN=C(N)N1C[C@@H]1CCCN1C[C@H](C)N1C[C@@H](Cc2ccccc2)N(CCc2ccc(Cl)c(Cl)c2)C1=N
Cc1ccc(S(=O)(=O)N2CCOCC2)cc1C(=O)NNC(=O)c1ccoc1C
COCCCNC(=O)CC1C[C@H](C(=O)N2CCOCC2)[C@@]2(C)c3[nH]c4ccccc4c3CCN2C1=O (stereo partly drawn)
Cc1noc(C)c1CCC(=O)N1CCCC(CCC(=O)NCc2ccccc2F)C1 (stereo not drawn)
COCCn1c(N)c(C(=O)NCC2CCCO2)c2nc3ccccc3nc21 (stereo not drawn)
Cn1c(=O)c2c(nc(NC3CCCCC3)n2Cc2ccccc2)n(C)c1=O
CC(=O)C[C@@H](O)CC(=O)[C@@H]1OC(=O)[C@@H](C)C/C=C\Cc2ccccc21
CCN1C(=O)C(CC(=O)Nc2ccc(OC)cc2)N(CCc2ccccc2F)C1=S (stereo not drawn)
COC(=O)C1CC(O)CN1C(=O)NC1CCCCC1 (stereo not drawn)
CNc1nc2c(c(=O)[nH]c(=O)n2C)n1CCCc1ccccc1
CCCCn1c(=O)[nH]c(=O)c2c1nc(-c1cc(Cl)c(OC)c(OC)c1)n2C
COc1ccc(/C=N/NS(=O)(=O)c2ccc(NC(C)=O)cc2)cc1
N/C(=N\S(=O)(=O)c1cc(C(F)(F)F)cc(C(F)(F)F)c1)c1ccccc1
C[C@@H]1CN([C@@H](C)CO)C(=O)c2cc(NC(=O)Nc3ccc4c(c3)OCO4)ccc2O[C@H]1CN(C)S(=O)(=O)c1ccc(F)cc1
COC(=O)c1ccc(CSc2nc3sc(C(=O)O)c(C)c3c(=O)[nH]2)cc1
CC1CCN(C(=S)NC(=O)c2cccc([N+](=O)[O-])c2)CC1
COc1ccccc1CNC(=O)COc1ccc(S(=O)(=O)N2CCOCC2)cc1C
O=C(CN1C(=O)c2ccccc2C1=O)NCC1COc2ccccc2O1 (stereo not drawn)
O=C(NC1CC2CCC1C2)C1COc2ccccc2O1 (stereo not drawn)
COc1ccccc1/C=C1\SC(=S)N(CCC(=O)NNC(=O)c2ccccc2OC)C1=O
CNC[C@@H]1Oc2c(NC(=O)Nc3ccccc3)cccc2C(=O)N([C@@H](C)CO)C[C@H]1C
N#Cc1cc(-c2ccccc2)nnc1Sc1ccccc1
COc1ccc(OCC(=O)N2CCC3(CC2)CC(=O)c2ccccc2O3)cc1
Cc1ccc(S(=O)(=O)N2[C@@H](c3ccc(Br)cc3)C(C(=O)O)=CC[C@H]2c2cccc(Cl)c2)cc1
CCc1ccc([C@@H]2CC=C(C(=O)O)[C@H](c3ccc(Br)cc3)N2S(=O)(=O)c2ccc(C)cc2)cc1
O=C(Nc1nnc(-c2cc(Cl)ccc2Cl)o1)c1ccco1
O=C(Oc1ccc(N2C(=O)CCC2=O)cc1)c1ccccc1
O=C(CC1C[C@H](C(=O)N2CCCCC2)[C@@]2(CCc3ccccc3)c3[nH]c4ccccc4c3CCN2C1=O)NCCC1=CCCCC1 (stereo partly drawn)
Cc1ccc(OCC(=O)Nc2ccccc2Sc2ccccc2)c([N+](=O)[O-])n1
O=c1oc(C2(O)CCCCC2)cc2ccccc12
COc1ccc(C(=O)O/N=C(\C)c2cnccn2)cc1
COc1ccc(NC(=O)N(C)C[C@H]2Oc3ccc(NC(=O)CCC(F)(F)F)cc3C(=O)N([C@H](C)CO)C[C@@H]2C)cc1
O=C(CSc1nc(-c2ccccc2)cc(=O)[nH]1)NCc1ccc2c(c1)OCO2
O=S(=O)(c1ccc2nc(Nc3ccccc3)ccc2c1)N1CCCCC1
N#Cc1cnn(CC2CCCCC2)c1N
CC(=O)C(Sc1nc(N2CCOCC2)nc(N2CCOCC2)n1)C(=O)Nc1ccccc1 (stereo not drawn)
CCOC(=O)C1=C(c2ccccc2)NC(=O)NC1c1ccc(O)c(OCC)c1 (stereo not drawn)
CCOC(=O)C1=C(C)NC(=O)NC1c1ccc(Br)s1 (stereo not drawn)
Cc1cc(SCC(=O)c2ccccc2)n2nc(C)nc2n1
N=c1nc(-c2ccccc2)ccn1O
O=C(NCC1CCCO1)Nc1ccccc1 (stereo not drawn)
CCOc1ccc(CN2CCN(Cc3nc(C(C)C)cs3)CC2CCO)cc1 (stereo not drawn)
O=C(OCc1c(Cl)cccc1Cl)c1cnccn1
Cc1ccc(NN=Nc2nc3c([nH]2)c(=O)n(C)c(=O)n3C)cc1
Cn1c(=O)c2[nH]c(N3CCN(c4cccc(O)c4)CC3)nc2n(C)c1=O
C#CCOCCOCCOCCNc1nc(N2CCN(C(=O)C([C@@H](C)O)n3cc([C@@H](N)CCCCN)nn3)CC2)nc(N2CCN(C(=O)[C@H](CC(N)=O)n3cc([C@@H](N)C(C)C)nn3)CC2)n1 (stereo partly drawn)
COc1ccc(/C=N/N(C)c2cc(=O)n(C)c(=O)[nH]2)cc1OC
Nc1ccc(S(=O)(=O)NC2(C(F)(F)F)NC(=O)N(c3ccc(F)cc3)C2=O)cc1 (stereo not drawn)
COc1ccc(N(Cc2cc3cccc(C)c3[nH]c2=O)S(C)(=O)=O)cc1
O=C(Nc1ccccc1)N(CCc1nc2ccccc2[nH]1)C1CCCC1
COc1ccc(NC(=O)NCCCCc2ccccc2)c(OC)c1
O=C(Cn1cnc2c(OCc3ccccc3)ncnc21)NCCCc1ccccc1
Cc1cc(NC(=O)CCC(=O)N(c2ccccc2)C2(C(=O)NC3CCCCC3)CCCC2)no1
Cc1cnc(NC(=O)c2ccc(-c3nc4ccccc4s3)o2)s1
Cn1c(/N=C/c2cc(Cl)ccc2O)nc2ccccc21
O=C(COC(=O)C1(c2ccc(Cl)cc2)CCCC1)NC1CCS(=O)(=O)C1 (stereo not drawn)
O=C(CSc1nnc(CNC(=O)c2c(F)cccc2Cl)o1)Nc1ccc2c(c1)OCCO2
COc1ccc(-c2nn3c(-c4ccco4)nnc3s2)cc1OC
CC(C)(C)n1nc2c(c1NC(=O)c1ccc(Br)o1)CS(=O)C2 (stereo not drawn)
O=C(Nc1ccc(-c2nc3ncccc3o2)cc1)c1ccc(Br)o1
CCn1c(CCn2ccnc2C)n[nH]c1=S
COC(=O)c1cc(S(=O)(=O)N2CCN(c3ccc(F)cc3)CC2)c[nH]1
COc1ccc(/C=N/n2c(=O)[nH]c3c([nH]c4ccc(Br)cc43)c2=O)cc1CN1CCOCC1
